Bioassay records: PubChem BioAssay, Broad Institute
Only some compounds are listed: those with a hit (about 7.9% of all), similar ones and a draw of the others.
NOMO-1 viab: STK33 inhibitor candidate reducing NOMO-1 cell viability; NOMO-1 AML viability, CellTiter-Glo luminescence, 72 h; inhibition, % (test concentration not listed); actives 7.5% (n = 37,000); AID 2330; in the data active means inhibition above about 80%; inconclusive means no clear call, values can overlap the other calls
PD-1 reverse act: reversal of PD-1 mediated T-cell inhibition; primary human CD4 T cells, PD-L1 beads, CellTiter-Glo 96 h; activation, % (test concentration not listed); 29,000 tested, under 10 active; AID 2316; call rule not given here;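 further: 0% = median vehicle wells and 100% = positive control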
MITF inh: MITF inhibition. TRPM1 promoter luciferase, luminescence, 24 h. inhibition, % (no concentration beside the values). actives 0.28% (n = 37,000). AID 2240; in the data active means inhibition above about 85%; inconclusive means no clear call, values can overlap the other calls; inactive means below about 68%;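 further: human melanocyte line stably carrying TRPM1 promoter luciferase reporter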
Hedgehog inh: Sonic Hedgehog pathway inhibition. Shh-LIGHT2 Gli-luciferase reporter, 30 h. actives 2.1% (n = 22,000). inhibition, % (test concentration not listed). AID 2313;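 active means mean inhibition across valid replicates above about 65%, limit read from the data; inconclusive means mean under the limit, yet half or more replicates past it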;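 further: pathway switched on by Shh-conditioned medium diluted 1 in 25 in low serum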
Numbers without * were called inactive; u = inconclusive; x = not tested or not shown; ! = not confirmed by another sample.

SMILES	NOMO-1 viab	PD-1 reverse act	MITF inh	Hedgehog inh
CC1=NCCc2c1[nH]c1cc(O)ccc21	5.6	-0.3	1.2	79.9*!
C[C@@H]1CC([C@H](O)CC2CC(=O)NC(=O)C2)C(=O)[C@@H](C)C1 (some centres not stated)	140.7*	-7.6	55.4	68.4*
C/C1=C/[C@@H](C)C/C=C/[C@H]2[C@@H]3O[C@]3(C)[C@@H](C)[C@H]3[C@H](Cc4c[nH]c5ccccc45)NC(=O)[C@]32C(=O)/C=C\C(=O)[C@@H]1O	x	x	x	102.3*
COc1ccc(CC2(CCc3ccncc3)C(=O)NC(=O)N(c3cccc(C)c3)C2=O)c(OC)c1 (configuration not stated)	16.6	x	-23.5	x
C[C@@H]1Cc2c(Cl)cc(C(=O)N[C@@H](Cc3ccccc3)C(=O)O)c(O)c2C(=O)O1	x	x	x	78.1*
C=C1C([C@]2(C)C(CC(=O)OC)[C@@](C)(COC(C)=O)OC(=O)C[C@@H]2OC(C)=O)[C@@H](OC=O)[C@H](OC(=O)C(OC(C)=O)C(C)CC)[C@@]2(C)[C@H](c3ccoc3)CC(=O)C12O (some centres not stated)	-2.7	x	4.6	-17.3
CCCCn1c(=O)c(C(=O)NCc2ccccn2)c(O)c2ccccc21	66.3	x	31.9	x
CC(C)[C@H]1C(=O)O[C@H](C(C)C)C(=O)N(C)[C@@H](C(C)C)C(=O)O[C@H](C(C)C)C(=O)N(C)[C@@H](C(C)C)C(=O)O[C@H](C(C)C)C(=O)N1C	118.9*	-0.4	75.4	22.1
Cc1ccc(N2C(=O)NC(=O)C(CCc3ccccn3)(Cc3cccs3)C2=O)cc1 (configuration not stated)	15.7	x	-0.3	x
CCN1C[C@]2(C)CC[C@H](OC)[C@@]34C2[C@H](O)C([C@@H]13)[C@@]1(OC)C[C@H](OC)[C@H]2C[C@@H]4[C@@H]1[C@H]2O	3.6	0.3	-13.2	-12.1
O=C(c1ccco1)c1cn(CCCOc2ccccc2)c2ccccc12	31.1	-0.6	-0.1	x
Cc1ccc(NC(=O)c2cccc(OC(=O)N(C)c3ccccc3)c2)cc1C	20.4	-0.6	5.0	76.4*
COC1CC(OC2CCC3(C)C(CCC4C3CCC3(C)C(C5=CC(=O)OC5)C(OC(C)=O)CC43O)C2)OC(C)C1OC1OC(COC2OC(CO)C(O)C(O)C2O)C(O)C(O)C1O (configuration not stated)	109.6*	-7.4	20.1	3.1
NC1=C(C(=O)OCc2ccccc2)C2(C(=O)Nc3ccc(Br)cc32)C2=C(O1)C(=O)CCC2 (configuration not stated)	45.0	-1.6	9.9	-16.0
C=CC(C)(C)[C@@]12C[C@H]3C(=O)N/C(=C\c4cnc[nH]4)C(=O)N3[C@@H]1Nc1ccccc12	2.6	-0.2	-10.7	9.2
CNc1ccccc1C(=O)O	1.6	x	-8.6	1.9
CC1=CC2OC3[C@H](O)C[C@@](C)([C@]34CO4)[C@@]2(CO)[C@H](O)C1=O (some centres not stated)	123.5*	-7.9	71.8	40.1
CC1=CC2/C=C(\C)CCC(O)C(O)/C=C/C(=O)C23C(=O)NC(CC(C)C)C3C1C (configuration not stated)	121.3*	-36.9	89.5*	71.1*
CC1=CC(=O)C2=C(C)C[C@H](O)[C@@H]3[C@H](OC(=O)[C@@H]3C)[C@@H]12	x	x	x	-17.8
C[CH2][Hg][S]c1ccccc1C(=O)O	110.8*	x	105.0*	u
CN1Cc2c(ccc3c2OCO3)C2C(O)Cc3cc4c(cc3C21)OCO4 (configuration not stated)	104.5*	x	22.9	82.1*
CCn1cnc2c(Nc3cccc(Cl)c3)nc(N[C@@H]3CCCC[C@@H]3N)nc21	99.7*	2.7	51.4	73.2*
CC(=O)OC[C@]12CCC(C)=C[C@H]1O[C@@H]1[C@H](O)[C@@H](OC(C)=O)[C@@]2(C)[C@]12CO2	108.9*	-9.6	92.0*	109.4*
CC(=O)OC1CCC2(C)C(=CCC3C4CCC(=O)C4(C)CCC32)C1 (configuration not stated)	9.8	-0.4	-1.9	-9.3
C=CC1CN2CCC3(C(=O)Nc4ccccc43)C2CC1/C(=C/OC)C(=O)OC (configuration not stated)	30.3	2.0	5.0	10.4
SMILES	NOMO-1 viab	PD-1 reverse act	MITF inh	Hedgehog inh
C[C@@H]1CCOC(=O)C=CC=CC(=O)O[C@@H]2C[C@H]3O[C@@H]4C=C(CO)CC[C@]4(COC(=O)[C@H]1O)[C@]2(C)[C@]31CO1	-1.5	0.1	-4.4	-6.2
Cc1cc(OC(=O)c2cccs2)c2c3c(c(=O)oc2c1)CCC3	8.7	-0.1	-8.1	-8.8
CCCCC/C=C\C/C=C\C/C=C\C/C=C\CCCC(=O)NCc1ccc(O)c(OC)c1	117.1*	x	7.5	41.3
CCOC(=O)C1C2c3ccccc3C(c3ccccc32)C1C(=O)OCC (configuration not stated)	35.3	-0.3	22.1	-35.7
C=C1[C@@]23C(=O)O[C@H](C)[C@]24O[C@@]2(C(=C)[C@]5(C=CC(=O)OC5(C)C)CC[C@]32C)[C@H](O)[C@@]1(C)OC4=O	8.6	-1.7	0.7	-2.3
Cc1cccc(N2C(=O)NC(=O)C(CCc3ccncc3)(CCc3ccncc3)C2=O)c1	3.4	1.5	6.6	x
COc1cc(C2=NC(O)C(=O)Nc3ccc(Cl)cc32)ccc1O (configuration not stated)	3.3	3.6	3.3	-15.5
C[C@]12CC[C@H](O)C[C@H]1CCC1C2CC[C@]2(C)[C@@H](C3=CC(=O)OC3)[C@@H](O)C[C@]12O (some centres not stated)	97.3*	x	-9.0	-46.6
CC1(C)C(=O)C=C[C@@]2(C)C1C(=O)C(=O)[C@]1(C)C2CC[C@@]2(C)[C@H](c3ccoc3)C[C@H]3O[C@]321 (some centres not stated)	107.9*	x	107.9*	-14.1
CC(=O)OC[C@]12C[C@H](O)C(C)=C[C@H]1O[C@@H]1[C@H](O)[C@@H](OC(C)=O)[C@@]2(C)[C@]12CO2	122.9*	-5.2	90.2*	95.8*
COc1ccc2c(c1)[C@]13CCCC[C@H]1[C@H](C2)N(C)CC3	31.9	x	6.3	19.5
C[C@@H]1C[C@@H]([C@H](O)CC2CC(=O)NC(=O)C2)C(=O)[C@@H](C)C1	113.9*	x	72.3	50.0
NCC(=O)Nc1ccc(Br)cc1C(=O)c1ccccc1	4.0	x	-124.8	x
CC1(C)C(C(=O)Nc2ccc(S(=O)(=O)c3ccc(NC(=O)C4C(C)(C)C4(C)C)cc3)cc2)C1(C)C	-2.2	2.1	-8.7	-20.2
O=C(/C=C/c1ccccc1)OCC1OC(OC2OC=CC3C(O)C4OC4(CO)C23)C(O)C(O)C1O (configuration not stated)	0.8	1.0	-9.3	-15.4
CO[C@H]1[C@H](O)[C@H](O[C@H]2CC[C@]3(C)C4CC[C@]5(C)C(C6=CC(=O)OC6)CC[C@]5(O)C4CC[C@@H]3C2)O[C@@H](C)[C@@H]1O (some centres not stated)	110.4*	x	21.3	-4.8
CC(C)c1cc2c(cc1O)[C@@]1(C)CCCC(C)(C)[C@@H]1CC2	u	-2.7	-12.5	-4.6
